Experimental data taken from ChEMBL document CHEMBL1961873, “Compounds: GSK PKIS; Assays: Nanosyn kinase panel” (2012).

Legend:
[1] = biological target: Serine/threonine-protein kinase 26 (Homo sapiens) (UniProt Q9P289); details: at 1 µM;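 also: mean inhibition of MST4 kinase activity, reported from the GSK PKIS inhibitor-set screening panel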
[2] = biological target: Serine/threonine-protein kinase PAK 1 (Homo sapiens) (UniProt Q13153); details: at 0.1 µM
[3] = biological target: Serine/threonine-protein kinase PAK 1 (Homo sapiens) (UniProt Q13153); details: at 1 µM
[4] = biological target: Serine/threonine-protein kinase PAK 2 (Homo sapiens) (UniProt Q13177); details: at 0.1 µM
[5] = biological target: Serine/threonine-protein kinase PAK 2 (Homo sapiens) (UniProt Q13177); details: at 1 µM
[6] = biological target: Serine/threonine-protein kinase PAK 3 (Homo sapiens) (UniProt O75914); details: at 0.1 µM
[7] = biological target: Serine/threonine-protein kinase PAK 3 (Homo sapiens) (UniProt O75914); details: at 1 µM
[8] = biological target: Serine/threonine-protein kinase PAK 5 (Homo sapiens) (UniProt Q9P286); details: at 0.1 µM
[9] = biological target: Serine/threonine-protein kinase PAK 5 (Homo sapiens) (UniProt Q9P286); details: at 1 µM
[10] = biological target: Serine/threonine-protein kinase PAK 6 (Homo sapiens) (UniProt Q9NQU5); details: at 0.1 µM;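 also: mean PAK6 inhibition reported from the GSK PKIS screen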
Sequence of Serine/threonine-protein kinase PAK 6 (Homo sapiens) (Q9NQU5 whole entry, looked up): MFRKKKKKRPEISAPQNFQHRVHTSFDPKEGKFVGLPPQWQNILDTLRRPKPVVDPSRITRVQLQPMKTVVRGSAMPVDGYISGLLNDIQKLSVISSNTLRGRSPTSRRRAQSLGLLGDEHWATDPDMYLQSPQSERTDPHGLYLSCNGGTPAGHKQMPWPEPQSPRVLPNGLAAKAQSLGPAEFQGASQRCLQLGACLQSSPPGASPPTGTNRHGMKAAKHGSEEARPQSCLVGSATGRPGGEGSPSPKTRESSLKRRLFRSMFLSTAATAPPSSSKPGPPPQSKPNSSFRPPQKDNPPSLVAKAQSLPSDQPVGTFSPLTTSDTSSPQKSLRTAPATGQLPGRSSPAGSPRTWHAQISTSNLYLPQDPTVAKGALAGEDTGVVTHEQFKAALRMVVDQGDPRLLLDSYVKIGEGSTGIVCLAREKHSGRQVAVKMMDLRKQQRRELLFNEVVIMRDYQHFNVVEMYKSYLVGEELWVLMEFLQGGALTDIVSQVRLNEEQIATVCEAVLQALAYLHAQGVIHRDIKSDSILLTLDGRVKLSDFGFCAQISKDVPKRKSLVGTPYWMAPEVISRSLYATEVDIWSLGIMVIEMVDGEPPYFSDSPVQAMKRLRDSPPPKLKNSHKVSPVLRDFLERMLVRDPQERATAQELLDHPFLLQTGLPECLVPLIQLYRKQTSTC

Sequence of Serine/threonine-protein kinase PAK 3 (Homo sapiens) (O75914 whole entry, looked up): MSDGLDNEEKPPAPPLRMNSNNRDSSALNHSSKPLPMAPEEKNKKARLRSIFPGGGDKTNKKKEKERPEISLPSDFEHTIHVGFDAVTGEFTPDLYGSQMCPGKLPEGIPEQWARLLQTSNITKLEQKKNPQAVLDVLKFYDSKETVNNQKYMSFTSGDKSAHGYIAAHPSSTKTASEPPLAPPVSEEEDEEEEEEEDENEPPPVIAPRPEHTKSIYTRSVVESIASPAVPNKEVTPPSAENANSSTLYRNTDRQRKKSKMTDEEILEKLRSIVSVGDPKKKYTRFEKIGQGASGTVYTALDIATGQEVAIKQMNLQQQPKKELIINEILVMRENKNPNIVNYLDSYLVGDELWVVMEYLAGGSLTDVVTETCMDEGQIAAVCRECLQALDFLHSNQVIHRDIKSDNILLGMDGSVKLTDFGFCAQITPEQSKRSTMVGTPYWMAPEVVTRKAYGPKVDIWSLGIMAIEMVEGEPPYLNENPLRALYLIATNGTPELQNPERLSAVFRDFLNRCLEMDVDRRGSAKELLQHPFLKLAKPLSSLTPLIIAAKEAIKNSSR
Sequence of Serine/threonine-protein kinase PAK 5 (Homo sapiens) (Q9P286 whole entry, looked up): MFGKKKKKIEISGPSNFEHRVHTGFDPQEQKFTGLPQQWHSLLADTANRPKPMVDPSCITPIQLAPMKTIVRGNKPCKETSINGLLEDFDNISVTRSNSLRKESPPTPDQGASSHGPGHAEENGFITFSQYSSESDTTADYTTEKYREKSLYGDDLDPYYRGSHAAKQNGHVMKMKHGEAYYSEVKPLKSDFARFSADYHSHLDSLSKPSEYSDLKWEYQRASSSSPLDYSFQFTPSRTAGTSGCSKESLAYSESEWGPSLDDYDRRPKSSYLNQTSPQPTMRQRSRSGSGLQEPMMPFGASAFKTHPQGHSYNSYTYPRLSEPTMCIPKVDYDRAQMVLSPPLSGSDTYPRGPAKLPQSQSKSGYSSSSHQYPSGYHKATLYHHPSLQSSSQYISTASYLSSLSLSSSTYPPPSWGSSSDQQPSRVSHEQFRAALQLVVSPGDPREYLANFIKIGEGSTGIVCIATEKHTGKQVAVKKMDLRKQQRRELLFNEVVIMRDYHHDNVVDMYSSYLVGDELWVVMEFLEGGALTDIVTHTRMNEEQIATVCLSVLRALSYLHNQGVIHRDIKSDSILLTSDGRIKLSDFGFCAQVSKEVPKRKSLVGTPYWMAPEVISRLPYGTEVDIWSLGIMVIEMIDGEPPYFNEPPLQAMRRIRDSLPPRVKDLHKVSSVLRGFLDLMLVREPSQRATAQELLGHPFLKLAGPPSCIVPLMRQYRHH
Sequence of Serine/threonine-protein kinase 26 (Homo sapiens) (Q9P289 2-416 limits assumed): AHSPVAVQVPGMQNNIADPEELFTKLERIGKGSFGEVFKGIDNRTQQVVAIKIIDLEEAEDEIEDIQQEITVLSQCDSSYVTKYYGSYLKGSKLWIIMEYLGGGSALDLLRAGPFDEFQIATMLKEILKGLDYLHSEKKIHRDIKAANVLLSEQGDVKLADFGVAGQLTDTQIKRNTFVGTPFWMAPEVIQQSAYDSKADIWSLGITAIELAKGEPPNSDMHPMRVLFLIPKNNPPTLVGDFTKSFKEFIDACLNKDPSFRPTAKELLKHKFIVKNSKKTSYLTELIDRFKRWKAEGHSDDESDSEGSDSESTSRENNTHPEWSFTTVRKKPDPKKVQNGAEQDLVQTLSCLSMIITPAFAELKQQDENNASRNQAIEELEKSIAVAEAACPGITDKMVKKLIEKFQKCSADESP
Sequence of Serine/threonine-protein kinase PAK 2 (Homo sapiens) (Q13177 whole entry): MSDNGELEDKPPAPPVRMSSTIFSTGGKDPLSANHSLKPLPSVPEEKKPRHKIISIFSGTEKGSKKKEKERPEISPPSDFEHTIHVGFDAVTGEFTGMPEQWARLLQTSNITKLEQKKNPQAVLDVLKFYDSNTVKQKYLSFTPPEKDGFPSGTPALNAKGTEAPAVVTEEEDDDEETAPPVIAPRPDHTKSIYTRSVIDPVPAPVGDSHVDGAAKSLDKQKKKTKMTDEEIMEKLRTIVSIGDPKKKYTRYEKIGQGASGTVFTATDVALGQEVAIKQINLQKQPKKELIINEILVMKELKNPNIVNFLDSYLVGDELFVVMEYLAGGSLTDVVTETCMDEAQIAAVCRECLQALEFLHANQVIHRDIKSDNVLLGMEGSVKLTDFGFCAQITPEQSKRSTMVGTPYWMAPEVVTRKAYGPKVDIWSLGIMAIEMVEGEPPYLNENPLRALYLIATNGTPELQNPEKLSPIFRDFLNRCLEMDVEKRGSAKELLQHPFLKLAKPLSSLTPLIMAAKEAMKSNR
Sequence of Serine/threonine-protein kinase PAK 1 (Homo sapiens) (Q13153 whole entry): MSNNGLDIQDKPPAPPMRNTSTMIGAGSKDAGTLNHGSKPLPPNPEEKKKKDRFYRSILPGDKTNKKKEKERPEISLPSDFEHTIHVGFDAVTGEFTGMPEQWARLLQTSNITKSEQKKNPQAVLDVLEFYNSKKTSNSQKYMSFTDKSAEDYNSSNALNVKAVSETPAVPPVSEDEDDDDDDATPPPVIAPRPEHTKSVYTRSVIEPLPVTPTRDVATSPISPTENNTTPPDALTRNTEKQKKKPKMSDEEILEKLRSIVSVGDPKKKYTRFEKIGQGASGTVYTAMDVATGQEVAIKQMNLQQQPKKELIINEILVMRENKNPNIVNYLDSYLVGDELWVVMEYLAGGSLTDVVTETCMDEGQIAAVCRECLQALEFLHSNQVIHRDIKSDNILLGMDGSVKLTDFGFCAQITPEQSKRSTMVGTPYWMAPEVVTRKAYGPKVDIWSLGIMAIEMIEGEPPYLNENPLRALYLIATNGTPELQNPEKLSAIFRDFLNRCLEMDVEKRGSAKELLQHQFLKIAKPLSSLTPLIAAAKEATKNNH

Row | SMILES | inhibition [1] | inhibition [2] | inhibition [3] | inhibition [4] | inhibition [5] | inhibition [6] | inhibition [7] | inhibition [8] | inhibition [9] | inhibition [10]
1 | COc1cccc(-n2ncc3c(N/N=C/c4ccc(C)cc4)ncnc32)c1 | -3.2% | 10% | 9.32% | 1.75% | 1.47% | 6.06% | 6.42% | 6.1% | 10.7% | –
2 | N#Cc1cccc(Nc2nccc(-c3cnn4ncccc34)n2)c1 | 3.34% | 8.03% | 7.42% | 1.67% | 3.52% | 3.6% | 5.22% | 0.7% | 12.7% | -4.74%
3 | NC(=O)c1sc(-n2cnc3ccccc32)cc1OCc1ccccc1Br | -2.12% | 6.29% | 10% | 1.42% | 2.45% | 4.83% | 5.89% | 2.59% | 5.06% | –
4 | c1ccc(Nc2ncc(-c3ccccc3)o2)cc1 | 0.04% | 6.49% | 10.6% | 0.76% | 2.87% | 5.16% | 4.34% | 2.74% | 2.9% | –
5 | Nc1nccc(C#Cc2cncnc2Nc2ccc(OCc3cccc(F)c3)c(Cl)c2)n1 | -8.32% | 6.18% | 3.97% | 1.6% | 2.31% | 0.29% | 3.37% | 3.29% | -3.56% | 5.51%
6 | CS(=O)(=O)CCNCc1nc(-c2ccc3ncnc(Nc4ccc(OCc5cccc(C(F)(F)F)c5)cc4)c3c2)cs1 | 1.5% | 1.25% | 3.12% | -0.05% | -0.1% | 2.76% | 5.04% | 2.81% | 1.26% | –
7 | Cc1ccc(Nc2ccnc(Nc3cccc(C(N)=O)c3)n2)cc1O | 2.75% | 5.46% | 8.57% | 1.77% | 1.45% | 3.06% | 3.98% | 5.17% | 11.2% | –
8 | NS(=O)(=O)c1ccc(-c2cc3ccncc3cc2OCc2ccccc2)cc1 | 0.38% | 5.31% | 6.13% | 1.08% | 0.46% | 3.48% | 4.21% | 1.12% | -3.7% | –
9 | CCS(=O)(=O)c1ccc(OC)c(Nc2ncc(-c3cccc(OC)c3)o2)c1 | -4.12% | 2.01% | 5.71% | 2.79% | 1.98% | 3.24% | 2.36% | 6.72% | -1.57% | -4.37%
10 | Cc1ccc2c(-c3ccnc(Nc4cccc(C(F)(F)F)c4)n3)c(-c3ccccc3)nn2n1 | 13.3% | 9.96% | 8.06% | 1.38% | 1.7% | 5.11% | 5.68% | -4.38% | -7% | –
11 | CN(C)C(=O)O[C@H]1CN[C@H](C#Cc2cc3ncnc(Nc4ccc(OCc5cccc(F)c5)c(Cl)c4)c3s2)C1 | -0.62% | 4.28% | 2.22% | 1.72% | -0.31% | 2.53% | 4.3% | 4.8% | 1.82% | 9.3%
12 | Cc1ccc(NC(=O)CC2CC2)cc1-c1ccc(C(=O)NCC2CC2)cc1 | 0.9% | 5.24% | 4.74% | 1.76% | 1.56% | 3.33% | 4.25% | 6.64% | 5.74% | –
13 | NC(=O)c1cccc(Nc2nccc(Nc3cccc(F)c3)n2)c1 | 2.97% | 0.29% | 2.79% | 0.32% | 0.69% | 0.23% | 2.37% | -1.35% | 1.21% | –
14 | CCS(=O)(=O)c1ccc(OC)c(Nc2nccc(N(C)c3ccc4c(C)n[nH]c4c3)n2)c1 | 0.16% | 3.86% | 6.28% | 1.58% | 1.86% | 5.97% | 5.09% | 1.92% | 0.85% | –
15 | OCc1ccc(-c2nc(-c3ccccn3)c(-c3ccc4c(c3)OCO4)[nH]2)cc1 | -2.75% | 3.25% | 7.25% | 2.61% | 2.79% | 4.79% | 5.17% | 1.77% | 0.71% | 3.79%
16 | Cc1ccc(C(=O)NC2CC2)cc1-c1ccc2[nH]ncc2c1 | -0.24% | -0.61% | -2.6% | -3.3% | -4.55% | -4.8% | -3.91% | -4.55% | -2.43% | 1.46%
17 | COC(=O)Nc1nc2cc(Oc3ccc(NC(=O)Nc4cccc(Br)c4)cc3)ccc2[nH]1 | 9.97% | -0.8% | 6.23% | 0.73% | 0.39% | 2.85% | 2.59% | -1.29% | -0.7% | -5.52%

Row | SMILES | inhibition [1] | inhibition [2] | inhibition [3] | inhibition [4] | inhibition [5] | inhibition [6] | inhibition [7] | inhibition [8] | inhibition [9] | inhibition [10]
18 | COc1cccc(-n2nc(C)c3c(N/N=C(\C)c4ccncc4)ncnc32)c1 | 1.92% | -1.07% | 5.57% | -1.35% | -0.3% | 0.46% | 2.49% | -0.74% | -1.22% | –
19 | Oc1cccc(-c2nc(-c3ccccc3)[nH]c2-c2ccncc2)c1 | 4.67% | 6.65% | 6.51% | 2.18% | 1.52% | 3.47% | 3.48% | 11.4% | 15.7% | –
20 | NS(=O)(=O)c1ccc(N/N=C2\C(=O)Nc3ccc(Cl)cc32)cc1 | 13.4% | 3.14% | 5.51% | 0.72% | 1.37% | 3.71% | 5.15% | 4.18% | 3.28% | -3.69%
21 | CC(C)c1ccc(Nc2nccc(-c3cnn4ncccc34)n2)cc1 | 2.8% | 2.05% | 3.55% | 1.06% | 0.9% | 1.95% | 2.33% | -3.7% | 2.48% | -6.25%
22 | O=C(Nc1ccc(Oc2ccc3[nH]c(NC(=O)c4ccco4)nc3c2)cc1)Nc1cc(C(F)(F)F)ccc1F | 0.33% | -2.95% | -0.15% | 0.17% | 0.57% | -0.21% | 0.34% | 6.4% | 6.36% | 2.79%
23 | CCCN1CCCC(c2ccc(Nc3nc(Nc4cc(F)ccc4C(N)=O)c4cc[nH]c4n3)c(OC)c2)C1 (configuration not stated) | -1.5% | 7.38% | 9.12% | 2.49% | 3.33% | 4.64% | 5.56% | 1.21% | 6.67% | 2%
24 | O=S(=O)(CCOCc1ccc(-c2ccc3ncnc(Nc4ccc(OCc5cccc(F)c5)c(Cl)c4)c3c2)o1)c1ccccc1 | 0.25% | 4.98% | 5.84% | -0.35% | 0.7% | 0.57% | 2.12% | 0.21% | -1.3% | –
25 | CCn1c(-c2nonc2N)nc2c(C#CC(C)(C)O)nc(OCCNC)cc21 | -1.03% | 8.56% | 5.49% | 1.23% | 2.27% | 3.16% | 5.05% | 3.8% | 12.5% | –
26 | Cc1cc(-c2ccccn2)cc(C)c1/C=C/c1cncc(-c2nn[nH]n2)c1 | 5.19% | 6.38% | 6.81% | 1.95% | 2.95% | 4.9% | 5.22% | 1.64% | 0.08% | –
27 | CN1CCN(C(=O)c2ccc(NC(=O)Nc3ccc(N(C)c4ccnc(Nc5ccc(CS(C)(=O)=O)cc5)n4)cc3)cc2)CC1 | 12.8% | -0.46% | 6.1% | 0.16% | 1.51% | 1.85% | 5.09% | 3.35% | 17.6% | –
28 | CN(c1ccc(NC(=O)Nc2ccc(OC(F)(F)F)cc2)cc1)c1ccnc(Nc2cccc(S(N)(=O)=O)c2)n1 | -3.21% | 1.61% | -0.37% | 0.53% | -1.63% | 2.32% | 0.7% | -3.24% | 1.16% | -3.33%
29 | COc1cc2ncnc(Nc3ccc4c(cnn4Cc4ccccc4)c3)c2cc1OC | -2.02% | 4.26% | 6.92% | 1.54% | 2.6% | 2.02% | 3.19% | 1.77% | 2.16% | –
30 | Cc1ccc2c(-c3ccnc(Nc4ccc5c(c4)OCCO5)n3)c(-c3ccc(C(F)(F)F)cc3)nn2n1 | 0.53% | 0.57% | 2.13% | 0.68% | -0.11% | 2% | 0.74% | -9.67% | -4.92% | 7.58%
31 | NS(=O)(=O)c1cccc(Nc2cc(-c3ccc(F)cc3)n[nH]2)c1 | 0.86% | 3.94% | 8.53% | 1.36% | 1.54% | 3.88% | 4.82% | 10.3% | 11.7% | 2.82%
32 | COc1cc2ncn(-c3cc(OCc4ccccc4S(C)(=O)=O)c(C#N)s3)c2cc1OC | 0.22% | 6.88% | 5.61% | 0.99% | 2.17% | 4.63% | 5.52% | 3.87% | 4.97% | 4.22%
33 | COC(=O)c1ccc2c(c1)C(=Cc1cc(Br)c(O)c(Br)c1)C(=O)N2 | 15.1% | 8.19% | 10.1% | 1.7% | 1.99% | 4.21% | 5.43% | 7.06% | 10.8% | –
34 | NS(=O)(=O)c1cccc(-c2cc3ccncc3cc2OCc2ccccc2)c1 | -3.77% | 7.59% | 6.92% | 3.01% | 2.6% | 4.78% | 7.31% | -0.43% | -0.51% | -0.02%
